# The list is not random: actives were taken first. Their share in the collection is about 1.9%.
# BJeLR viability = MLPCN primary cell-based screen for lethality selective to Ras in HRASV12 cells; BJeLR (HRASV12) viability, CellTiter-Glo ATP luminescence, 48 h; inhibition, % (no concentration beside the values); 0.17% of 300,000 active; in the data active = inhibition above about 50%; inconclusive = no clear call, values can overlap the other calls
# RecA intein inh = Mtb RecA intein splicing inhibitors, primary screen, biochemical, fluorescence, HTS | Protein RecA (Mycobacterium tuberculosis (strain ATCC 25618 / H37Rv)), P9WHJ3 | 0.75% of 290,000 active | cell-free RecA intein splicing | inhibition, % (concentration not given with the values); in the data active = inhibition above about 30%; inconclusive = no clear call, values can overlap the other calls;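 also: 0% = vehicle wells and 100% = reference inhibitor control wells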
# PfHsp40 rescue = rescue of yeast from PfHsp40 toxicity, primary screen, S. cerevisiae, ATP luminescence; growth rescue, % at 12.5 µM; 0.68% of 340,000 active; AID 504582, 2011; S. cerevisiae expressing PfHsp40, growth rescue; in the data active = growth rescue above about 28%, passing the limit was not always enough; inconclusive = no clear call, values can overlap the other calls;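 also: yeast W303a lacking pdr1 and pdr3 grown in galactose medium; growth measured after three days at 30 °C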
# PrPC surface inh = inhibitors of human cell surface prion protein PrPC, primary screen, cell-based, TR-FRET | Major prion protein (Homo sapiens), P04156 | TR-FRET read-out | inhibition, % at 13.8 µM | 0.43% of 370,000 active; in the data active = inhibition above about 24%; also: 0% = median of the test wells and 100% = reference compound wells
# PrP UTR inh = inhibition of PrP 5' UTR reporter expression. cell-based PrP 5' UTR mRNA reporter, plate reader. inhibition, % (concentration not given with the values). 0.35% of 340,000 active; in the data active = inhibition above about 52%; also: 0 = median of the neutral control wells
# SSB-PriA inh = inhibitors of Klebsiella pneumoniae PriA binding to SSB C-terminal tail, primary screen, biochemical, AlphaScreen; PriA–SSB C-terminal tail interaction (Klebsiella pneumoniae); AlphaScreen SSBct-PriA binding, biotinylated peptide; inhibition, % at 33 µM; 0.6% of 430,000 active; in the data active = inhibition mostly above about 37%, no sharp cut-off; inactive = mostly below about 20%;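 also: plate controls were negative control peptide for no effect and reference peptide for full effect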
# PrPC TRFRET cf = confirmation of inhibitors of cell surface human prion protein, confirmation, cell-based, TR-FRET; shares compounds with PrPC surface inh; 65% of 1,500 active; AID 743200, 2013; cell surface PrPC level; inhibition, % at 13.8 µM; in the data active = inhibition above about 25%
# LD9 cytotox = cytotoxicity in LD9 cells, cytotoxicity control for cell surface PrPc inhibitor project, cell-based, luminescence, high throughput. AID 743201, 2013. shares compounds with PrPC surface inh. luminescence viability. 29% of 1,500 active. inhibition, % at 13.8 µM; in the data active = inhibition above about 9.5%
# Active calls of the source: *; ? = inconclusive; . = no result shown.
SMILES,BJeLR viability,RecA intein inh,PfHsp40 rescue,PrPC surface inh,PrP UTR inh,SSB-PriA inh,PrPC TRFRET cf,LD9 cytotox
CCOc1ccc2nc(N(CCCn3ccnc3)C(=O)COc3ccccc3)sc2c1,.,.,.,.,.,31.0,.,.
CO[C@@H](CNC(=O)c1ccc(N(C)C)cc1)c1ccccc1C,.,.,.,.,.,-3.0,.,.
Cc1nc2ccc(Br)cc2c2c1CC(CO)O2 (stereo unspecified),-2.2,-0.2,-0.3,29.1*,-7.1,2.9,34.6*,-5.5
COc1ccccc1-c1n[nH]c(=S)o1,.,.,-2.5,47.6*,-13.6,-6.0,47.9*,-1.1
O=C(CSC1CCCC1)N(CCc1cccs1)C1CC1,.,.,.,.,.,-32.0,.,.
NC(N)=NS(=O)(=O)c1ccc(NC(=S)NC(=O)c2sc3ccccc3c2Cl)cc1,-5.6,-2.6,-0.6,36.4*,-14.5,0.8,77.1*,-6.5
CCOc1ccc(C2NC(=O)NC(c3ccccc3)=C2C(C)=O)cc1OC (stereo unspecified),0.6,2.4,0.6,26.6*,-6.2,8.3,20.9,0.6
CCCCc1ccc(NC(=O)CN2C(=O)CSCC2=O)cc1,.,.,.,.,.,-10.0,.,.
COc1ccc(-c2cc(CNc3nc(NC(C)C)nc4cc(-c5ccccc5)sc34)on2)cc1,.,.,.,25.4*,.,.,40.2*,7.4
Cc1[nH]c(=O)[nH]c(=O)c1C=NNC(=O)CCCCCNC(=O)OC(C)(C)C,.,.,.,.,.,-13.3,.,.
O=C(CCCN1C(=O)/C(=C\c2ccco2)SC1=S)Nc1ccccn1,.,.,.,.,.,31.0,.,.
C=CCN(CC=C)S(=O)(=O)c1ccc(NC(=S)NC(=O)c2ccc(-c3ccccc3)cc2)cc1,-0.7,7.5,0.2,0.2,-17.6,-8.3,.,.
O=S(=O)(Nc1ccc(Cc2ccncc2)cc1)c1ccc(Br)cc1,11.6,0.0,0.1,36.3*,-36.8,-5.1,30.7*,3.8
Brc1cc(Br)c2ncnc(N3CCCCC3)c2c1,5.8,3.8,-0.2,75.5*,-2.1,-49.9,111.0*,-1.1
O=C(O)CCSc1ccc2ccccc2n1,-3.5,1.2,-0.8,82.3*,-0.8,-11.1,88.7*,-2.6
CCOC(=O)c1ccc(-c2ccc3[nH]c4ccccc4c(=O)c3c2)cc1F,7.9,-6.1,-2.2,1.1,-5.4,-0.2,.,.
O=C(NC[C@]1(O)CCc2ccccc2C1)c1ccccc1C(F)(F)F,.,.,.,.,.,-13.0,.,.
Cc1cc(NC(=O)CCC(=O)N(c2ccccc2)C(C(=O)NC2CCCC2)c2cccs2)no1 (stereo unspecified),3.1,-0.1,0.1,63.4*,-20.9,-6.4,58.6*,-2.5
COc1cc(C)c(Cl)cc1S(=O)(=O)Nc1ccc(Nc2nc(C)cc(Nc3ccc(C)cc3)n2)cc1,.,.,.,.,.,-9.0,.,.
Cc1cc2nc(N)sc2cc1C,-7.6,-0.7,-1.6,35.7*,-78.5,-0.4,8.1,-3.5
COc1cccc2sc(OC3CN(C(=O)C4(c5ccccc5)CCOCC4)C3)nc12,.,.,.,.,.,3.0,.,.
O=C(C1=C(O)C(=O)N(CCN2CCOCC2)C1c1cccc(Br)c1)c1cc2ccccc2o1 (stereo unspecified),-5.8,3.7,0.1,75.4*,-14.6,-0.3,129.7*,1.3
C[C@@H]1COC(=O)[C@H](Cc2ccc(F)cc2)C/C=C\C[C@@H](CC(=O)NCCO)C(=O)N1,.,.,-0.7,44.4*,-21.4,6.6,6.8,-3.1
Cc1csc(NC(=O)CSc2nc(C(C)C)nc3c2c(=O)n(C)c(=O)n3C)n1,0.4,-0.7,0.1,26.7*,-7.8,-12.0,19.6,8.2
CCCCCCCCCCCCCCCC[n+]1ccccc1,.,.,0.7,27.7*,9.7,-2.2,39.5*,36.1*
SMILES,BJeLR viability,RecA intein inh,PfHsp40 rescue,PrPC surface inh,PrP UTR inh,SSB-PriA inh,PrPC TRFRET cf,LD9 cytotox
CCOC(=O)CC(=O)CSc1ncnc2c1oc1ccccc12,-1.5,-0.7,0.2,57.8*,-17.1,-5.5,19.2,-7.3
O=C1CCCCc2cc(O)c(O)cc21,.,.,.,0.6,.,.,.,.
CCC(C)Sc1nnc(CSc2nc(C)cc(C)n2)n1-c1ccc(F)cc1 (stereo unspecified),.,.,.,.,.,-3.0,.,.
O=C(COc1ccc2ccccc2c1Br)Nc1ccncc1,14.7,-0.7,0.2,60.0*,-21.5,1.6,68.9*,7.9
O=C(NN=Cc1cc2c(cc1Cl)OCO2)c1cc(-c2ccccc2)n[nH]1,.,.,.,.,.,6.8,.,.
O=C(NC1CCCC1)C(c1ccncc1)N(Cc1ccccc1)C(=O)c1ccc(-c2ccccc2)[nH]1 (stereo unspecified),-2.8,12.2,-0.1,26.4*,-13.2,26.6,18.0,-9.4
O=C(c1ccc(Cl)s1)N1CCc2ncncc2C1,.,.,.,.,.,14.0,.,.
CC[C@@H]1CCC[C@@H](O)[C@@H](C)C(=O)O[C@H](C)[C@@H](C)C/C=C(C)/C(OC)=C\C(=O)N(C)C([C@@H](C)CC)C(=O)N(C)[C@@H](C(C)C)C(=O)N(C)[C@@H](COC)C(=O)N2CCC[C@H]2C(=O)N(C)[C@@H](C(C)C)C(=O)N2CCC[C@H]2C(=O)O1 (stereo partly specified),.,.,.,41.4*,.,.,51.1*,15.7*
O=C(O)CSc1ccc2ccccc2n1,2.6,-2.0,-0.5,57.8*,-6.0,0.6,57.6*,-1.2
Cc1ccc(-c2cc(-c3ccccc3C)[nH]n2)c(O)c1,.,15.7,?,3.3,-104.6,-21.8,.,.
O=C(c1cc2ccccc2o1)N1CCC(Oc2ncccc2Cl)CC1,.,.,.,.,.,-3.0,.,.
O=C(NCCn1nc(-c2ccc(Cl)cc2)ccc1=O)C1CCCCC1,.,.,.,.,.,0.0,.,.
NC(=O)c1ccc2c(=O)c(O)c(-c3cc(Cl)c(N)c(Cl)c3)[nH]c2c1,0.8,-21.6,-1.8,28.8*,-13.5,-15.8,4.0,0.2
COc1ccccc1C(=O)Nc1nnc(-c2ccc(SC)cc2)o1,.,.,.,.,.,-8.0,.,.
Cc1cc(NC(=O)CCC(=O)N(c2ccccc2)C(C(=O)NC2CCCC2)c2ccccc2)no1 (stereo unspecified),-14.5,-0.5,-0.9,35.1*,-16.8,-3.1,51.7*,-3.4
Cc1ccc(C(=O)Oc2coc(CSc3ncccn3)cc2=O)cc1[N+](=O)[O-],.,.,.,1.1,.,.,.,.
COc1ccccc1NS(=O)(=O)c1ccc(OC)c([N+](=O)[O-])c1,3.0,-2.3,-1.1,-9.0,-30.6,-3.3,.,.
CCOc1ccccc1NC(=O)c1sc(=S)n(-c2ccc(OC)cc2OC)c1N,.,.,.,.,.,25.0,.,.

# Assay outcomes (PubChem BioAssay)
